Assay outcomes: PubChem BioAssay, several laboratories
In the library only some 2% were active in any assay of this set; here they are far more common.
Hsp70 act – switches on Hsp70 transcription. activation, % at 10 µM. 0.04% of 200,000 active. HeLa Hsp70 promoter luciferase reporter, luminescence; scaled: vehicle 0, proteasome-inhibitor control 100%;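 active = activation above the mean across all tested compounds plus 3 SD, cutoff set per campaign, cut at about 5.5% in these data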
HMGR II inh – blocks class II HMG-CoA reductase of Enterococcus faecalis; inhibition, % at 10 µM; AID 1066; purified E. faecalis HMGR, NADPH absorbance 340 nm kinetic; 0.41% of 190,000 active;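 active = inhibition above a set limit, the median over all tested compounds plus 3 SD, cut at about 9.5% in these data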;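 note: enzyme runs in reverse so mevalonate oxidation gives rising NADPH absorbance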
Arbovirus inh – arbovirus infection inhibition. arbovirus infection cell-based antiviral screen. AID 1251. 0.37% of 200,000 active. inhibition, % at 10 µM; in the data active = inhibition above about 30%
Wee1 stabilizer – inhibitors of human Wee1 degradation | reporter increase, % at 5 µM | HeLa Luc-Wee1K328M stability, luciferase luminescence; 100% = proteasome inhibitor MG132 effect | P30291 | AID 1321 | 1.2% of 220,000 active;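 active = activation above the mean of all tested compounds plus 3 SD, set per screening run, cut at about 8.8% in these data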;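 note: cells exposed to compound for 20 h before luminescence read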
Target sequence (P30291 whole entry K328M): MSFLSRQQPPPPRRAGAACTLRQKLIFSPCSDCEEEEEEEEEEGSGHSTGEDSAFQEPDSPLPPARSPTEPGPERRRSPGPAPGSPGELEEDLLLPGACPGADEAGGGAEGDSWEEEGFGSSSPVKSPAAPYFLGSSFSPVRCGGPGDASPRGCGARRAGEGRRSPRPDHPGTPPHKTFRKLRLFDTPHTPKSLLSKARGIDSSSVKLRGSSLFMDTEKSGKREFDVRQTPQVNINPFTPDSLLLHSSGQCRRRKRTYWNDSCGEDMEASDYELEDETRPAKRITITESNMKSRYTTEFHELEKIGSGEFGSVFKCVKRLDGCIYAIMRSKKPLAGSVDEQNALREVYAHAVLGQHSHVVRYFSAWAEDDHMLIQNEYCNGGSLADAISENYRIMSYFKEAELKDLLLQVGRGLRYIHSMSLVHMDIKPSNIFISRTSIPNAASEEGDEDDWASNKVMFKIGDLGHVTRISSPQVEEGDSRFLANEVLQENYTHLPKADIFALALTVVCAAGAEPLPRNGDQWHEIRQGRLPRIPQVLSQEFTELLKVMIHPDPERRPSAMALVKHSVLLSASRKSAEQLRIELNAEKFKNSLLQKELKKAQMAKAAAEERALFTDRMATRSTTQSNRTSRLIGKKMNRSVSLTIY
PKD1 kinase inh – PKD1 (human) kinase inhibition. Q15139. inhibition, % (concentration not given with the values). PKD1 kinase fluorescence polarization assay. AID 797. 0.056% of 200,000 active; in the data active = inhibition above about 50%
Wee1 degr conf – human Wee1 degradation inhibition, confirmation; 4% of 1,100 active; shares compounds with Wee1 stabilizer; activation, % at 5 µM; AID 1410; HeLa Luc-Wee1K328M degradation, luminescence; vehicle 0%, proteasome-blocked wells 100%; in the data active = activation above about 8.9%
Each line names hits and unclear results; the compound was inactive in the other large screens (follow-up assays come after a bar, where shown).

Nc1nc(COc2ccccc2)cs1	none
O=C(CSc1ccc(-c2ccccn2)nn1)N1CCCc2ccccc21	none
CS(=O)(=O)c1ccc(C(=O)OCC(=O)NC2CCS(=O)(=O)C2)cc1[N+](=O)[O-] (configuration not stated)	none
CC(C)c1ccc(NC(=O)N2CCCC2C(=O)Nc2ccc(-n3cnnn3)cc2)cc1 (configuration not stated)	none
CN1C(=O)/C(=C/c2ccccc2Cl)Sc2ccc(C(=O)NCc3cccnc3)cc21	none
Fc1ccc(CSc2ccc(-c3ccco3)nn2)cc1	Wee1 stabilizer 12 | Wee1 degr conf inactive
COc1ccc(NC(=O)/C=C2\SC(=O)NC2=O)cc1	Wee1 stabilizer 15 | Wee1 degr conf inactive
N/C(=N\OC(=O)c1cccs1)c1ccc(Cl)cc1	none (no result: Hsp70 act, HMGR II inh, Arbovirus inh, PKD1 kinase inh)
CCN1CCc2nc(NC(=O)C(c3ccccc3)c3ccccc3)sc2C1	Wee1 stabilizer 11 | Wee1 degr conf inactive
CCOc1ccc(-c2csc(NNC3=NCCCCC3)n2)cc1	none
Cn1ncc(Br)c1C(=O)Nc1cccc(C(F)(F)F)c1	none (no result: Hsp70 act, HMGR II inh, Arbovirus inh, PKD1 kinase inh)
C/C(=N\NC(=O)c1ccccc1)c1ccc(NC(=O)c2cccs2)cc1	Wee1 stabilizer 13 | Wee1 degr conf inactive
CC(C)OCCCNC(=O)Nc1cccc2ccccc12	HMGR II inh 14, Wee1 stabilizer 13 | Wee1 degr conf inactive
O=[N+]([O-])c1ccc(Sc2cccc[n+]2[O-])c2nonc12	Wee1 stabilizer 40 (no result: Hsp70 act, HMGR II inh, Arbovirus inh, PKD1 kinase inh) | Wee1 degr conf 43
O=C(Nc1nnc(-c2ccc3c(c2)CCCC3)o1)c1ccc(Cl)cc1Cl	none
CCOC(=O)Nc1ccc2c(c1)N(C(=O)N1CCN(C)CC1)c1ccccc1S2	none
CCNS(=O)(=O)c1ccc(NS(=O)(=O)c2cc(C)ccc2C)cc1	Wee1 stabilizer 13 | Wee1 degr conf inactive
Cc1cc(F)ccc1NC(=O)c1ccc(NS(=O)(=O)c2cc(C(C)(C)C)ccc2C)cc1	Wee1 stabilizer 13 | Wee1 degr conf inactive
COc1ccc(C(=O)O)cc1S(=O)(=O)NCCc1ccccn1	none (no result: Hsp70 act, HMGR II inh, Arbovirus inh, PKD1 kinase inh)
CN(Cc1ccccc1F)c1nc(-c2cccs2)nc2ccccc12	Wee1 stabilizer 14 | Wee1 degr conf inactive
Cc1ccccc1OCc1csc(N)n1	Wee1 stabilizer 16 | Wee1 degr conf inactive
CC(=O)CCc1c(C)[nH]c2ccc(NC(C)=O)cc2c1=O	none
COc1ccccc1C1SCCN1S(C)(=O)=O (configuration not stated)	Wee1 stabilizer 21 | Wee1 degr conf inactive
CCOC(=O)c1c(CC(C)C)csc1NC(=O)c1ccccc1C(=O)O	none (no result: Hsp70 act, HMGR II inh, Arbovirus inh, PKD1 kinase inh)
Cc1ccccc1N1C(=O)CC1(C#N)c1ccc(OCc2ccccc2)cc1 (configuration not stated)	none
CCNC(=O)NC(=O)CSc1nc2ccccc2n1CCOC	none
COc1ccc(Nc2nc(Cl)nc(Nc3ccc(OC)cc3)n2)cc1	Wee1 stabilizer 13 | Wee1 degr conf inactive
O=C(O)c1cccc(NS(=O)(=O)c2ccc(Cl)c(C(=O)O)c2)c1	none
CC1=NN(C(=O)COc2ccc(C)c(C)c2)C(O)(c2ccc(Cl)cc2)C1 (configuration not stated)	none
Oc1ccc(Cl)cc1C1=NNC(c2cccs2)C1 (configuration not stated)	none (no result: Hsp70 act, HMGR II inh, Arbovirus inh, PKD1 kinase inh)
O=c1cc(/C=C/c2ccccc2)oc2c1ccc1ccccc12	Wee1 stabilizer 11 | Wee1 degr conf inactive
COc1ccc2c(c1)c(=O)cc(-c1ccccc1)n2C	Wee1 stabilizer 11 | Wee1 degr conf inactive
Cc1ccc(NC2=CC(=O)CC(c3ccc(Cl)cc3)C2)cc1 (configuration not stated)	Wee1 stabilizer 15 | Wee1 degr conf inactive
Cc1ccc(N(CN2C(=O)c3ccccc3C2=O)C(=O)c2ccc([N+](=O)[O-])cc2[N+](=O)[O-])cc1	none
CCC(C(=O)Nc1nccs1)c1ccccc1 (configuration not stated)	Wee1 stabilizer 17 | Wee1 degr conf inactive
CCN(CC)C(=O)c1c(-c2ccccc2)oc2ccc(OC)cc12	Wee1 stabilizer 17 | Wee1 degr conf inactive
Cn1nc(C(=O)Nc2cccc(C(F)(F)F)c2)ccc1=O	Wee1 stabilizer 11 | Wee1 degr conf inactive
CC1CCCN(CC(O)COC(c2ccccc2)c2ccccc2)C1 (configuration not stated)	Wee1 stabilizer 12 | Wee1 degr conf inactive
NS(=O)(=O)c1ccc(NC(=S)Nc2ccc(F)c(F)c2)cc1	none
CC1(C)Cc2nc3sc4c(SCC(=O)NCc5ccccc5)ncnc4c3cc2CO1	Wee1 stabilizer 13 | Wee1 degr conf inactive
O=C(/C=C/Nc1ccc(F)cc1F)c1ccco1	none
CCOC(=O)c1ccc2ncc(C(=O)OCC)c(NCCN(C)C)c2c1	Wee1 stabilizer 21 (no result: HMGR II inh) | Wee1 degr conf inactive
Cc1ccccc1-n1c2nc(=O)n(C)c(=O)c-2cc2ccccc21	Wee1 stabilizer 14 (no result: Hsp70 act, HMGR II inh, Arbovirus inh, PKD1 kinase inh) | Wee1 degr conf inactive
O=C(CCc1nnc(CCCc2ccccc2)o1)NC(C1CC1)C1CC1	none
Cc1ccc(N(CC(O)CN2C(=O)NC(C)(C)C2=O)S(=O)(=O)c2ccc(C)cc2)cc1 (configuration not stated)	Wee1 stabilizer 13 (no result: Hsp70 act, HMGR II inh, Arbovirus inh, PKD1 kinase inh) | Wee1 degr conf inactive
COc1ccc(NC(=O)CN2CCC(NC(=O)C3CCCCC3)CC2)cc1	Wee1 stabilizer 15 | Wee1 degr conf inactive
